Measurements reported in the supplement of paper PMC4166925.
± gives the standard deviation of the averaged measurements. The full ranking holds about 33,000 sequences; the median of “E-score (dimensionless, -0.5 to 0.5)” is about -0.046, and the highest 2% start at about 0.36. What follows is part of a selection rich in the highest values, with near analogues and random picks from the rest.

System: T1, SpTbr T-box DNA-binding domain (GST fusion)
T1 sequence: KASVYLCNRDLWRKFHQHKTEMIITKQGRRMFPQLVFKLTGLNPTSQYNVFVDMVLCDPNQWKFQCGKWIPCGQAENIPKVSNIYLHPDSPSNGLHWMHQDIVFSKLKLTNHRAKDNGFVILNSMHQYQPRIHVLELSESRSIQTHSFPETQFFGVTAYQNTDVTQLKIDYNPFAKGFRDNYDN
Test: PBM E-score of 8-mer (E-score (dimensionless, -0.5 to 0.5)); Tbr is Tbrain of the sea star Patiria miniata (Pm) or the sea urchin Strongylocentrotus purpuratus (Sp); higher = stronger binding preference
Details: the construct has about 5 more residues each side
Protocol: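 Universal protein-binding microarray (Agilent AMADID 016060, 60-bp probes with a 35-bp variable region) incubated with 200 nM GST-fused Strongylocentrotus purpuratus Tbr T-box DNA-binding domain (residues 362-554) in PBS pH 7.5. Scored for every ungapped 8-mer (given with its reverse complement) as E-score (range -0.5 to 0.5; >0.45 counts as bound) and Z-score of median probe intensity. Two replicate arrays (datasets 1 and 2).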
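Also: protein at 200 nM in PBS on universal double-stranded arrays.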

Sequence | PBM E-score of 8-mer
ATGATAAC | 0.092 ± 0.059
TGTCGACA | 0.384 ± 0.01
CTTCTGCA | 0.00227 ± 0.035
GGGGTGTA | 0.167 ± 0.062
ACTGTCTG | 0.126 ± 0.021
CGCATGGC | -0.0354 ± 0.028
GCGCGCCA | 0.133 ± 0.087
AACCTCAA | -0.158 ± 0.018
CTGTGTGC | 0.000685 ± 0.012
ATCTTCAC | 0.267 ± 0.02
GTTTCAAA | -0.327 ± 0.079
CTGCGAAC | 0.365 ± 0.0088
CGCGCGAA | 0.408 ± 0.013
AACAGGTG | 0.364 ± 0.028
ACGTGTGG | 0.416 ± 0.00045
ACTTAAGT | -0.0767 ± 0.13
CAGCCTCC | -0.239 ± 0.021
CACGTGTA | 0.272 ± 0.0034
CACCTTTC | 0.379 ± 0.024
AAGGTGAA | 0.187 ± 0.0077
AGACCTCA | 0.1 ± 0.022
ACGGTGTC | 0.271 ± 0.051
CATCGACA | 0.222 ± 0.013
CACTTCAA | 0.213 ± 0.013
GTGGTGCA | 0.0312 ± 0.0088

Sequence | PBM E-score of 8-mer
CACACCCG | 0.448 ± 0.016
ACACACCG | 0.224 ± 0.013
AATGACAG | 0.0199 ± 0.049
AATTCAGC | -0.016 ± 0.024
GCCCACTA | -0.0422 ± 0.07
CCCCTCCG | 0.119 ± 0.066
AATGCGAA | 0.0358 ± 0.024
CATCACAG | 0.184 ± 0.0071
GGTCAACA | 0.114 ± 0.02
ATGTCTAG | -0.0188 ± 0.02
CGCGCAAC | 0.173 ± 0.066
CAGGTGCC | 0.388 ± 0.034
CTCGTCAC | 0.389 ± 0.024
ATAGTGTA | 0.0763 ± 0.038
AGACCTCT | -0.281 ± 0.035
ATATTAAT | -0.209 ± 0.078
GCACCTGA | 0.386 ± 0.0077
CCTACTAA | -0.0157 ± 0.06
ATGCGTGA | 0.374 ± 0.0053
CGGCTTGC | -0.14 ± 0.0054
CTGTCAAA | 0.249 ± 0.057
CTGTTAAC | 0.312 ± 0.028
GTAGCGCA | -0.148 ± 0.091
GATGCGAC | 0.216 ± 0.022
CGAAGACC | -0.109 ± 0.036

Sequence | PBM E-score of 8-mer
CCCACGCC | 0.163 ± 0.014
CATAAAGA | -0.0483 ± 0.0071
AGGGTGTA | 0.307 ± 0.035
AATCTGAG | 0.0009 ± 0.0013
AGGAGTAT | -0.223 ± 0.0026
CGAAGCCG | 0.244 ± 0.045
AACCTCGG | -0.108 ± 0.049
TAAAGAAA | -0.13 ± 0.11
GAGCAAGA | -0.187 ± 0.011
ATCTCACA | 0.372 ± 0.0029
ACTCGCAG | 0.0332 ± 0.026
CGTGTCAG | 0.25651 ± 0.00017
AGATGTTG | 0.0448 ± 0.039
AGTACCGG | -0.341 ± 0.03
GATATAGC | 0.118 ± 0.023
ATTTGGCG | 0.118 ± 0.03
AGCGTCAC | 0.3328 ± 0.0021
CACACACC | 0.454 ± 0.013
CAGCGCAA | -0.0911 ± 0.0026
ATCAGATA | -0.0339 ± 0.043
CCCACCAC | -0.00552 ± 0.018
CACAGGTA | 0.141 ± 0.0043
CTCACCTC | 0.444 ± 0.0047
AGTAGGTC | -0.0701 ± 0.038
AACAAGTG | 0.298 ± 0.035

Sequence | PBM E-score of 8-mer
CTCCACAA | 0.136 ± 0.0093
AATGGATC | -0.0632 ± 0.037
TAGACAGA | -0.0941 ± 0.02
AGCTTTGA | -0.239 ± 0.067
GCAGTGCC | -0.102 ± 0.027
ACACCCCT | 0.385 ± 0.013
GTCGCACA | 0.3754 ± 0.0036
ATAACTCC | -0.147 ± 0.029
ACGTGACA | 0.3127 ± 0.0018
CCTGTCAA | 0.328 ± 0.025
GAAAGTGA | 0.293 ± 0.039
CTTACACA | 0.276 ± 0.035
CACCTATA | 0.392 ± 0.015
AGTGAACA | 0.175 ± 0.0043
TAGTGGGA | -0.0317 ± 0.03
AGCACTCA | 0.079 ± 0.03
AATCACAC | 0.457 ± 0.011
AGTTGGCC | -0.112 ± 0.0038
CGTAAGTA | 0.169 ± 0.0079
CACACGTA | 0.356 ± 0.0042
TCATTACA | -0.0133 ± 0.029
CGAACACC | 0.321 ± 0.011
GAGGCTCA | -0.129 ± 0.025
CCAGCCGG | -0.00031 ± 0.015
GCTGTCAC | 0.326 ± 0.025

Sequence | PBM E-score of 8-mer
ATTCGCTA | 0.208 ± 0.024
TAAGGTGA | 0.331 ± 0.021
CACCAATG | 0.179 ± 0.0061
CTGGCACC | 0.367 ± 0.018
CGCTCACA | 0.263 ± 0.015
ATTGGTCC | -0.197 ± 0.039
ACTCGCGC | 0.298 ± 0.038
GGTGTGAC | 0.4822 ± 0.0041
CACCACAC | 0.3556 ± 0.0015
CACCTAAC | 0.387 ± 0.018
CGTGCAAA | 0.146 ± 0.024
AAACCGCG | 0.0876 ± 0.057
TCACACAA | 0.435 ± 0.0069
CATCGCGA | 0.197 ± 0.0055
AACCACCC | -0.022 ± 0.044
GATCTCAC | 0.371 ± 0.02
CTCCAAAC | -0.0591 ± 0.11
AAGAATTC | -0.22 ± 0.027
CGAAAACG | 0.0298 ± 0.05
GGCCCAGA | -0.2892 ± 0.0023
CCACTTCG | 0.193 ± 0.017
ACTTGCGA | 0.388 ± 0.021
AGGCGTCA | 0.41 ± 0.005
GGGCGAAC | -0.0364 ± 0.016
GAATCAGC | -0.196 ± 0.017

Sequence | PBM E-score of 8-mer
GGCACCCA | 0.173 ± 0.021
CAAGGTAA | -0.0662 ± 0.017
AATGTCAG | 0.0267 ± 0.006
GCCGACAC | 0.397 ± 0.0048
GTACTATA | -0.112 ± 0.079
ACTCTCTC | 0.0136 ± 0.068
GCAGGTCA | 0.036 ± 0.077
ACGCAAGA | -0.0517 ± 0.024
AGACAGCG | -0.00288 ± 0.048
CGCATATC | -0.0822 ± 0.013
GCGCGAGA | 0.3663 ± 0.0029
CTGCGATA | 0.0968 ± 0.04
AATCTCAG | -0.0558 ± 0.035
AGTTAGCG | 0.304 ± 0.0085
GGCAACAC | 0.3658 ± 0.00072
AGACTTTG | -0.0212 ± 0.042
AAAGAGGG | -0.0825 ± 0.036
AAATAGCG | 0.169 ± 0.013
CGAACGAG | 0.0552 ± 0.067
ATCACATC | 0.109 ± 0.02
AGTTAGAT | -0.191 ± 0.0088
ACTGCGAA | 0.332 ± 0.018
CTAAACCA | -0.0751 ± 0.046
CAGGTGAC | 0.425 ± 0.013
GATGACAC | 0.402 ± 0.0092

Sequence | PBM E-score of 8-mer
ACATATTC | 0.203 ± 0.049
AATAGGTG | 0.374 ± 0.03
ACAGTCCG | 0.00019 ± 0.0047
ACAACACC | 0.424 ± 0.011
CACACCGA | 0.291 ± 0.036
CTTGACAA | 0.323 ± 0.011
GACCAAAA | -0.133 ± 0.0068
AACACGCT | 0.185 ± 0.073
AACACACT | 0.211 ± 0.022
CCCCAAAA | -0.112 ± 0.042
CCAATAAG | -0.199 ± 0.0037
CAGAGCGC | -0.00751 ± 0.044
CATGACAC | 0.3587 ± 0.0021
CGTGGTCC | -0.204 ± 0.045
AACGAGCG | 0.0213 ± 0.0072
AGCGGGCA | -0.0395 ± 0.016
CCGCCACA | 0.157 ± 0.021
ACAATAGA | -0.149 ± 0.042
ATGACAAA | -0.0554 ± 0.028
GCAAGAGC | -0.0244 ± 0.092
GCAGCGCC | 0.189 ± 0.062
ACTTGACT | 0.0832 ± 0.1
GTTTCACA | 0.38 ± 0.012
GCAACAAC | 0.0625 ± 0.016
CGGACAAA | -0.0576 ± 0.039

Sequence | PBM E-score of 8-mer
TATTCGAA | -0.0307 ± 0.088
CGTGTGGA | 0.306 ± 0.0073
GTTTACGA | 0.0241 ± 0.021
AGTGTGGC | 0.33 ± 0.014
CCACTGCG | 0.0281 ± 0.049
GACACATA | 0.359 ± 0.005
CGGTGCTA | 0.258 ± 0.035
ACTAAGCC | -0.223 ± 0.02
ATTGCGAC | -0.0335 ± 0.048
ACGCACCA | 0.0513 ± 0.0069
TACTCACA | 0.371 ± 0.0028
TAACCCTA | -0.15553 ± 2.1e-05
GATAACAC | 0.414 ± 0.022
ACGAGAAC | 0.186 ± 0.0072
GTCCAGCA | -0.295 ± 0.06
CCGGCCAA | -0.208 ± 0.042
GAAGTGTC | 0.42864 ± 0.00011
GATCGCAC | 0.442 ± 0.0075
ACGTTCAA | -0.145 ± 0.032
ATGGCACC | 0.3573 ± 0.0028
ATAACCAC | -0.138 ± 0.015
AGCTAGCT | 0.0778 ± 0.066
TCTGCGAA | 0.202 ± 0.04
CACACATG | 0.383 ± 0.021
AACCTAGG | -0.0376 ± 0.091

Sequence | PBM E-score of 8-mer
AAGAGAGA | -0.141 ± 0.03
GAGGTGTA | 0.418 ± 0.014
CCAACTCA | -0.0818 ± 0.049
CAGTGACA | 0.329 ± 0.0062
GTGCCAAC | 0.4114 ± 0.0035
CAGGTGTC | 0.4679 ± 0.0019
AGTGACAA | 0.397 ± 0.014
AGGTGATG | 0.3942 ± 0.0033
GCGCACCA | 0.00307 ± 0.052
AAGGTGAG | 0.445 ± 0.014
CGCCACAC | 0.3647 ± 0.0013
CTAAGGAA | -0.158 ± 0.034
AAGTGTCC | 0.2466 ± 0.0019
CAATCCTA | -0.0316 ± 0.041
AGGTAGCG | 0.143 ± 0.04
CCCACTCG | 0.05 ± 0.13
ACCCTTGA | -0.0396 ± 0.029
GAGTTTGA | 0.00341 ± 0.029
CCAACACC | 0.4264 ± 0.0023
AACACTGA | 0.0941 ± 0.085
GGTTCACA | 0.3973 ± 0.0018
CGCGCGAG | 0.304 ± 0.036
